Assay results from PubChem BioAssay AID652057 (Broad Institute, 2013).
Among all 1,400 compounds or so, about 1,000 (71%) were called active. No rule for the calls is given here. So high a share suggests a set chosen from earlier hits. These entries were drawn from the full list. Potency and affinity values are given separately.

Assay: blockers of HIV-1 envelope-mediated cell-cell fusion – cherry-pick, dose response (AID 652057)
Conditions: HeLa-JRFL Env/CEM21 cell fusion, luciferase; series mostly up to 35 µM

Activity change, negative = inhibition, inactive:
CC(=O)Nc1ccc(C(=O)OCC(=O)NC(=O)NCc2ccccc2)cc1, COc1ccc(NS(=O)(=O)c2cccc(C(=O)NNC(=O)CNC(=O)c3ccc(C)cc3)c2)cc1, Cc1ccc(-n2nnnc2SCn2nnc3ccccc3c2=O)c(C)c1, COc1ccccc1CN(C)C(=O)CN1CCN(C(=O)c2cccs2)CC1, C[C@@H]1CN([C@@H](C)CO)S(=O)(=O)c2ccc(-c3ccc(F)cc3)cc2O[C@H]1CN(C)C(=O)C1CCCCC1, CC(=O)OC1c2ccccc2C(=O)N1c1ccccc1C (centres undefined), CNC[C@H]1Oc2c(NC(=O)Nc3cccc4ccccc34)cccc2C(=O)N([C@H](C)CO)C[C@H]1C, Cc1sc2ncnc(N3CCN(S(=O)(=O)c4ccc(Br)cc4)CC3)c2c1C, COc1cc(-c2cc(OC)c(O)c(OC)c2)cc(OC)c1O, O=C(Nc1ccc(F)cc1)Nc1ccc2c(c1)[C@@H]1C[C@H](CC(=O)N3CCCCC3)O[C@H](CO)[C@@H]1O2, COC(=O)C[C@H]1C=C[C@H](NC(=O)c2ccccn2)[C@@H](CO)O1, O=C(C[C@@H]1C=C[C@@H](NC(=O)c2ccccc2)[C@H](CO)O1)NCc1ccc(Oc2ccccc2)cc1, COc1ccc(CCCC(=O)NCCc2ccccc2)c(C)c1, COc1ccccc1-c1c(-c2ccc(O)cc2O)n[nH]c1C(F)(F)F, COCc1[nH]nc2c1C(c1ccc(F)cc1)N(Cc1ccccc1)C2=O (centres undefined), CNc1nc2c(c(=O)n(C)c(=O)n2C)n1Cc1ccccc1, C=CCNc1nc2c(c(=O)n(C)c(=O)n2C)n1CCCCCC, CCCCn1c(CN(C)Cc2ccccc2)nc2c1c(=O)n(C)c(=O)n2C, CC(C)NC(=O)N(C)C[C@@H]1Oc2ccc(NC(=O)C3CC3)cc2CC(=O)N([C@H](C)CO)C[C@H]1C, CC(C)NC(=O)N(C)C[C@@H]1Oc2ccc(NC(=O)C3CC3)cc2CC(=O)N([C@@H](C)CO)C[C@@H]1C, Cc1cc(Oc2ccc(C#N)cc2)nc(NCc2ccccc2)n1, c1ccc(CSc2nnc([C@@H]3CCCN3)o2)cc1, COc1ccc(/C(C)=N/NC(=O)c2cccc(S(=O)(=O)N3CCCC3)c2)c(O)c1 -20.9% [at 8 µM], COc1ccc(C(O)c2nc3ccccc3n2C)cc1OC (centres undefined), CCCCCn1c(C(C)NC(=O)CCC)nc2ccccc21 (centres undefined), CCN1CCN(S(=O)(=O)c2ccc(Cl)c(C(=O)Nc3ccccc3N3CCCC3)c2)CC1, CCNc1ncnc2c1cnn2C1CCCO1 (centres undefined), CCOc1ccccc1CNc1ncnc2ccc(-c3c(C)noc3C)cc12, Nc1ccc(O)cc1C(=O)OCC(=O)c1ccc(C2CCCCC2)cc1, Cc1nc2ccccc2n1CC(=O)NCc1ccccc1, CC(C)CN(C(=O)c1ccc(S(=O)(=O)N2CCCCC2)cc1)C1CCS(=O)(=O)C1 (centres undefined), CCCCCCCCCCOC(=O)Cn1c(COc2ccccc2OC)[n+](C)c2ccccc21, CNC[C@@H]1Oc2c(N)cccc2C(=O)N([C@@H](C)CO)C[C@@H]1C, Cc1ccc(-n2ncc3c(N4CCN(c5ccccc5)CC4)ncnc32)c(C)c1, Cc1ccc2c(c1)c1c3n2CCN(CC(N)=O)C3CCC1 (centres undefined), O=C(Nc1ccncc1)c1ccc(Cl)c(S(=O)(=O)N2CCc3ccccc32)c1, CC(OC(=O)c1ccc(NC(=O)CC#N)cc1)C(=O)NCCC1=CCCCC1 (centres undefined), CC(=O)c1c(C)[nH]c(C(=O)OCCCCN2C(=O)c3ccccc3C2=O)c1C, CC(=O)c1c(C)[nH]c(C(=O)OCC(=O)Nc2c(C)cccc2C)c1C, COc1ccc(S(=O)(=O)N2CCCCC2)cc1NC(=O)CN(Cc1ccco1)Cc1ccco1, COc1ccc(S(=O)(=O)N2CCCCC2)cc1NC(=O)CCCOc1ccc(C)cc1, COc1ccccc1C(=O)Nc1ccc2c(c1)OC[C@H](C)N(C(C)=O)C[C@H](C)[C@H](OC)CN(C)C2=O, COc1ccc(NC(=O)C(=O)NCC2CCCN2S(=O)(=O)c2cccs2)cc1 (centres undefined), CNC[C@@H]1Oc2ccc(NS(C)(=O)=O)cc2CC(=O)N([C@H](C)CO)C[C@H]1C, O=C(C[C@@H]1C[C@@H]2c3cc(NC(=O)C4CCOCC4)ccc3O[C@@H]2[C@H](CO)O1)NCc1ccccc1F, O=C(NCc1ccccc1)c1ccc(C(=O)NCc2ccccc2)cc1, O=C(CCNC(=O)c1ccc(Br)cc1)NNC(=O)COc1ccccc1F, O=C(C[C@@H]1C[C@@H]2c3cc(NC(=O)C4CCOCC4)ccc3O[C@@H]2[C@H](CO)O1)NCCc1ccccc1, CN(C)C(=O)C[C@H]1C[C@@H]2c3cc(NC(=O)NC4CCCCC4)ccc3O[C@@H]2[C@H](CO)O1, Cc1ccccc1-n1c(=O)c2ccccc2n2cnnc12, Cc1ccc(NS(=O)(=O)c2cc(C(=O)N(C)C3CCN(C)CC3)ccc2Cl)cc1Cl, Cc1nc2ccc(NC(=O)c3cc(S(=O)(=O)N(C)c4ccccc4)ccc3Cl)cc2s1, Cc1ccc(-n2nc3c(c2NC(=O)c2ccco2)CS(=O)C3)cc1 (centres undefined), O=C(CC1C(=O)NCCN1Cc1cccc(F)c1)NC1CCCCC1 (centres undefined), CCN(CCn1cccn1)C(=O)CC1C(=O)NCCN1CCc1ccccc1 (centres undefined), COc1ccccc1S(=O)(=O)N[C@H]1CC[C@H](CC(=O)N2CCN(C)CC2)O[C@H]1CO, COc1ccccc1S(=O)(=O)N[C@H]1CC[C@@H](CC(=O)N2CCN(C)CC2)O[C@H]1CO, O=C(O)C[C@@H]1C=C[C@@H](NC(=O)Nc2ccccc2)[C@H](CO)O1, O=C(O)C[C@@H]1C=C[C@H](NC(=O)Nc2ccccc2)[C@H](CO)O1, Nc1ccn([C@@H]2O[C@H](C(=O)NCc3ccc4c(c3)OCO4)[C@@H](O)[C@H]2O)c(=O)n1, Cc1ccc(S(=O)(=O)N[C@@H]2CC[C@H](CCNC(=O)c3ccccc3F)O[C@H]2CO)cc1, CCN(C1CCCCC1)S(=O)(=O)c1ccc(S(=O)(=O)NCc2ccncc2)cc1, CO[C@H]1CN(C)C(=O)c2ccc(NC(=O)Nc3cccc(F)c3)cc2OC[C@H](C)NC[C@H]1C, CO[C@@H]1CN(C)C(=O)c2ccc(NC(C)=O)cc2OC[C@@H](C)N(Cc2cncnc2)C[C@@H]1C, CO[C@@H]1CN(C)C(=O)c2ccc(NS(C)(=O)=O)cc2OC[C@@H](C)N(C(=O)C2CCCCC2)C[C@H]1C, CO[C@H]1CN(C)C(=O)c2ccc(NC(=O)C3CC3)cc2OC[C@@H](C)N(C(C)=O)C[C@@H]1C, CCCC(=O)Nc1ccc2c(c1)OC[C@@H](C)N(C(=O)CN(C)C)C[C@H](C)[C@@H](OC)CN(C)C2=O, CCCC(=O)Nc1ccc2c(c1)OC[C@H](C)N(C(=O)CN(C)C)C[C@@H](C)[C@H](OC)CN(C)C2=O, CO[C@H]1CN(C)C(=O)c2cc(NC(=O)C3CCOCC3)ccc2OC[C@H](C)N(Cc2nccs2)C[C@H]1C, CO[C@H]1CN(C)C(=O)c2ccc(NC(=O)Nc3cccc(F)c3)cc2OC[C@@H](C)N(C(C)=O)C[C@H]1C, CCC(=O)Nc1ccc2c(c1)C(=O)N(C)C[C@@H](OC)[C@H](C)CN(C(=O)CC)[C@@H](C)CO2, CCCC(=O)Nc1ccc2c(c1)OC[C@H](C)N(Cc1ccncc1)C[C@H](C)[C@H](OC)CN(C)C2=O, N#Cc1ccc(CSc2nnc(COc3ccccc3)n2-c2ccccc2)cc1, Cc1ccc(S(=O)(=O)N(C)C[C@H]2Oc3ccc(NC(=O)Nc4cccc5ccccc45)cc3C(=O)N([C@H](C)CO)C[C@@H]2C)cc1
